From PubChem BioAssay
LYPLA2 inh: LYPLA2 (human) inhibition in PME1 counter-screen. O95372. recombinant LYPLA2, FP-Rh probe fluorescence polarization. inhibition, % at 5.9 µM. actives 0.38% (n = 320,000);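 active = inhibition above the screen-wide mean plus 3 SD, limit set per campaign, cut at about 26% in these data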;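 also: 0% = LYPLA2 with DMSO and 100% = wells lacking LYPLA2 enzyme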
MEX-5 binding: C. elegans MEX-5 TCR-2 RNA binding activity; activity score (negative = inhibition of binding), % at 10 µM; MEX-5/FITC-TCR2 RNA binding, fluorescence polarization; stronger effect = lower value; actives 0.38% (n = 300,000);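 active = inhibition past about -25% in most replicates, and total fluorescence under double the plate's negative control median, limit read from the data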;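 also: 0% = DMSO and -100% = 5 µM competing unlabeled TCR2 RNA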
Target sequence (Q9XUB2 whole entry, looked up): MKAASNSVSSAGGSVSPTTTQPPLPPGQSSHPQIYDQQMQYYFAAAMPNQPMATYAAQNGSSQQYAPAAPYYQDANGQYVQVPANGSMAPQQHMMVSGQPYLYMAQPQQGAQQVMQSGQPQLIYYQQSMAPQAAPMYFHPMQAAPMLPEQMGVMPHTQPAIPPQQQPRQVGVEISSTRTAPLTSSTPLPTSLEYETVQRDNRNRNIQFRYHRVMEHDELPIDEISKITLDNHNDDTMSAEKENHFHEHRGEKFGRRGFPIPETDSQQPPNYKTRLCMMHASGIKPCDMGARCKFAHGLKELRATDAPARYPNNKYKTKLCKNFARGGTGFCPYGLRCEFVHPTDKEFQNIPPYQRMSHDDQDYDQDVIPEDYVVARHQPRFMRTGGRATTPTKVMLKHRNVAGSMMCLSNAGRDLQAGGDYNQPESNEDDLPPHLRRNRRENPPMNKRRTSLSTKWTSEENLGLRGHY
PME-1 primary: PME-1 (human) inhibition. recombinant PME-1, FP-Rh probe fluorescence polarization. inhibition, % at 5.9 µM. actives 0.53% (n = 320,000). AID 2130;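 active = inhibition above the campaign mean of all compounds plus 3 SD, cut at about 26% in these data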;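 also: competitive labeling of PME-1 active site by serine hydrolase directed probe; 0% = PME-1 with DMSO and 100% = wells lacking PME-1 enzyme; inhibitors block probe labeling so polarization falls and inhibition rises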
PREPL inh: human PREPL enzyme inhibition. actives 0.68% (n = 320,000). inhibition, % at 5.96 µM. Q4J6C6. recombinant PREPL, fluorescence polarization activity-based probe;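 also: 0% = enzyme with DMSO and 100% = wells lacking enzyme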
LYPLA1 inh: counter-screen for PME1 inhibitors: inhibitors of human LYPLA1; O75608; recombinant LYPLA1, FP-Rh probe fluorescence polarization; inhibition, % at 5.9 µM; actives 0.16% (n = 320,000);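 active = inhibition above the mean of all tested compounds plus 3 SD, set per campaign, cut at about 14% in these data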;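 also: inhibitors block serine hydrolase probe labeling of LYPLA1 so polarization falls; 0% = enzyme with DMSO and 100% = wells lacking LYPLA1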
Target sequence (O75608 whole entry, looked up): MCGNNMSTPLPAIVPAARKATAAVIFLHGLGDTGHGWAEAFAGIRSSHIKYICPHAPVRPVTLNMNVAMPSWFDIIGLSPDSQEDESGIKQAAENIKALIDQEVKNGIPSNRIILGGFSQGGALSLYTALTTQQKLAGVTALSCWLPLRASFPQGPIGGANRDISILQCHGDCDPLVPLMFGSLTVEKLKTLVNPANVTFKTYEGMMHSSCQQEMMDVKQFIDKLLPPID
Fam108B counter: counter-screen for RBBP9 inhibitors: inhibitors of mouse Fam108B | actives 0.33% (n = 300,000) | inhibition, % at 9.51 µM | AID 1947 | recombinant Fam108B, FP-Rh probe fluorescence polarization;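 active = inhibition above the screen mean inhibition plus 3 SD, computed separately per campaign, cut at about 18% in these data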;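 also: inhibitors lower polarization as less probe binds the enzyme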
PREPL inh cf: human PREPL inhibition, confirmation | shares compounds with PREPL inh | recombinant PREPL, fluorescence polarization activity probe | inhibition, % at 5.96 µM | actives 67% (n = 2,000) | AID 2803;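 also: 0% = protein with DMSO and 100% = wells lacking protein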
* = called active by the depositor; / = no result given. This is a sample that favours compounds with a hit; in the whole collection about 1.6% have one here. Rule as the data show it, unless noted: active = inhibition above about 43%; inactive = the rest.

SMILES	LYPLA2 inh	MEX-5 binding	PME-1 primary	PREPL inh	LYPLA1 inh	Fam108B counter	PREPL inh cf
CC(C)(CCC(=S)N1CCOCC1)C1CCCCC1	3.1	-0.3	-5.7	1.4	0.2	1.6	/
CCN(CC(=O)Nc1c(F)cccc1F)C(=O)CNC(=O)c1cccs1	1.2	1.7	-6.6	-10.1	-0.3	-2.9	/
CC(CNC(=O)c1ccc(-c2ccccc2)cc1)CN(C)C (stereo not drawn)	1.2	-1.7	5.7	-10.7	-1.6	-4.2	/
COC/C=C/C1=CC(=O)C[C@H](c2ccc3c(c2)OCO3)C1	4.8	/	6.7	17.7	0.4	/	/
O=C(NCCOc1ccccc1)c1ccc2c(c1)S(=O)(=O)c1cc(Cl)ccc1C2=O	/	/	/	43.5*	/	/	29.9
C#CCOCCOCCOCCNc1nc(N2CCN(C(=O)[C@H]([C@@H](C)CC)n3cc([C@@H](N)CO)nn3)CC2)nc(N2CCN(C(=O)[C@H](Cc3cc4ccccc4[nH]3)n3cc([C@@H](N)C(C)CC)nn3)CC2)n1 (stereo partly drawn)	2.0	3.4	-3.2	48.3*	-4.5	-0.8	49.2*
CC(C)=C1C(=O)NN(c2ccc(C)c(Cl)c2)C1=O	-2.4	1.0	-0.9	34.2	-5.9	-0.7	/
CCOC(=O)c1cc(NC(=O)Cc2ccc(S(=O)(=O)N3CCOCC3)s2)cc(C(=O)OCC)c1	-35.3	3.2	-25.4	-7.5	-16.0	-6.2	/
O=C(Cc1ccccc1)Nc1nc2ccccc2s1	-5.1	0.8	-7.0	-8.1	-7.3	-0.4	/
O=C(c1cc2ncc(Br)cn2n1)N1CCOCC1	-5.7	-2.0	-2.3	5.3	-3.5	1.4	/
COc1cccc2cc(C(=O)C3=C(O)C(=O)N(CCN4CCOCC4)C3c3ccc(Cl)cc3)oc12 (stereo not drawn)	-6.4	1.1	2.4	15.4	-3.0	1.5	/
Cc1c(Cl)c([N+](=O)[O-])nn1CCCC(=O)N(Cc1ccccc1)Cc1ccccc1	1.8	-2.0	5.0	6.5	1.7	2.3	/
Cc1ccc2nc3c(cc(C(=O)NCCc4ccccc4)c(=N)n3CCCN3CCOCC3)c(=O)n2c1	5.3	1.0	0.1	52.5*	0.9	3.9	56.4*
Nc1c(C(=O)NC2CCCC2)c2nc3ccccc3nc2n1N	-0.6	0.6	13.1	44.0*	0.0	1.4	29.9
CC(C)CC(=O)Nc1nnc(SCC(=O)NC2CCCCC2)s1	-0.7	-1.7	3.8	4.2	0.7	-4.1	/
COc1ccc(NCc2nc3ccccc3n2CCOc2ccc(C)cc2)cc1	6.9	1.0	10.7	62.5*	-7.2	3.0	59.7*
O=C1NN(c2ccccc2)C(=O)/C1=C/c1ccc(-c2ccc(C(=O)O)cc2)o1	2.2	-18.1	-4.2	-7.2	-0.3	9.9	/
CC(C)(O)C(=O)N=Nc1c(O)[nH]c2ccccc12	-3.0	-4.2	-3.5	1.5	-2.0	0.2	/
CNC[C@H](Cc1cccc2ccccc12)NC[C@H](CCSC)NCC1CCC(C(C)(C)C)CC1 (stereo partly drawn)	/	/	/	43.5*	/	/	33.6
Cc1cccc(N2CCN(C(=S)Nc3ccc4nc(N5CCOCC5)cc(C)c4c3)CC2C)c1 (stereo not drawn)	4.3	-0.3	5.2	43.2*	3.3	-3.7	15.7
CC(C)C[C@@H]1CN=C(N)N1C[C@@H]1CCCN1C[C@@H](C(C)C)N1C[C@@H](Cc2ccccc2)N(CCCC2CCCC2)C1=N	/	/	/	59.5*	/	/	51.0*
O=C1[C@@H]2Cc3c([nH]c4ccccc34)C(c3ccc([N+](=O)[O-])cc3)N2C(=O)CN1C1CC1 (stereo partly drawn)	0.6	-0.9	4.6	6.3	3.5	-0.1	/
CCOc1cc(/C=C2/SC(=S)N(CC(=O)O)C2=O)ccc1OC(=O)c1cccs1	-19.3	1.3	-31.9	64.8*	-10.1	-12.9	66.8*
CC(=O)NS(=O)(=O)c1ccc(N=NN2CCOCC2)cc1	-0.4	0.8	3.9	-0.7	-2.1	2.5	/
CC(C)C(=O)NNC(=O)CN1CCN(c2nc(-c3ccccc3)cs2)CC1	-2.0	-1.0	1.0	2.4	1.2	3.0	/
SMILES	LYPLA2 inh	MEX-5 binding	PME-1 primary	PREPL inh	LYPLA1 inh	Fam108B counter	PREPL inh cf
COc1ccc(/C=N/Nc2ccccn2)cc1O	0.7	3.5	6.1	2.3	-1.3	-1.4	/
COc1cccc2cc(C(=O)C3=C(O)C(=O)N(CCN4CCOCC4)C3c3ccc(C(C)(C)C)cc3)oc12 (stereo not drawn)	-5.0	0.9	-12.4	52.9*	-5.5	-3.3	56.4*
C#CCOCCOCCOCCNc1nc(N2CCN(C(=O)[C@H](CCCN=C(N)N)n3cc(C(N)[C@H](C)CC)nn3)CC2)nc(N2CCN(C(=O)[C@H](CCCN=C(N)N)n3cc(C(N)[C@@H](C)CC)nn3)CC2)n1 (stereo partly drawn)	/	/	/	44.1*	/	/	33.4
COc1ccc(OCC(O)CN(CC(O)COc2ccc(OC)cc2)c2cccc(O)c2)cc1 (stereo not drawn)	15.1	-1.1	-6.4	17.2	-1.5	3.8	/
CC[C@@H](C)[C@@H]1CN([C@@H](CN2CCC[C@H]2CN2C(N)=NC[C@H]2C(C)C)C(C)C)C(=N)N1CCc1ccc(Cl)c(Cl)c1	/	/	/	59.9*	/	/	50.0*
S=c1[nH]nc(-c2cc(-c3ccccc3)n[nH]2)n1/N=C/C=C/c1ccccc1	-7.0	0.0	10.2	-7.5	-3.6	-12.0	/
O=C(c1ccc(-c2ccccc2)cc1)c1ccccc1C(=O)N1CCOCC1	5.8	0.8	2.3	45.7*	-0.5	-3.4	41.1
CC(C)CN(CCNC(=O)CN1N=C(c2ccc(Cl)cc2)CCC1=O)CC(C)C	-0.1	0.6	2.1	49.4*	-0.5	-1.7	41.6
O=C(NCc1ccc(Cl)cc1)C(=O)c1c[nH]c2ccccc12	-8.8	-0.7	-3.2	-12.9	-9.7	-6.8	/
CCN1CCN(c2cc(C)c3cc(NC(=O)CCC(=O)N4CCN(c5ccccc5)CC4)ccc3n2)CC1	1.1	-0.8	0.2	48.9*	1.0	-3.8	46.9*
C#CCOCCOCCOCCNc1nc(N2CCN(C(=O)[C@H]([C@@H](C)CC)n3cc([C@@H](N)Cc4ccc(O)cc4)nn3)CC2)nc(N2CCN(C(=O)[C@H](Cc3cc4ccccc4[nH]3)n3cc([C@@H](N)C(C)CC)nn3)CC2)n1 (stereo partly drawn)	5.4	4.5	1.9	53.4*	0.3	-3.8	48.1*
Oc1ccc(C2=Nn3c(nnc3-c3ccco3)SC2)cc1O	9.7	-5.2	-1.7	43.8*	-3.2	16.0	32.4
CCCCNC(=O)CCC(=O)NNc1nc2ccccc2c2nc(C)nn12	14.4	-8.4	0.1	-6.7	6.6	6.3	/
CN(C)c1ccc(/C=N/NC(=S)NCc2ccccc2)cc1	8.5	0.1	5.5	50.9*	0.1	7.6	54.9*
CCN(CC)CCn1c(=N)n(CC(O)c2ccc(OC)c(OC)c2)c2ccccc21 (stereo not drawn)	1.8	1.0	-3.4	44.3*	-4.5	-1.3	43.0
Cc1ccn2c(-c3csc(NCc4ccccc4)n3)c(C)nc2c1	18.1	-0.3	12.8	45.2*	-3.3	14.1	44.5*
Cc1ccc(-n2c(O)c(C=Nc3ccccc3-c3n[nH]c(=S)[nH]c3=O)c3ccccc3c2=O)cc1C	/	-0.5	/	/	/	/	/
COCc1c(C(=O)OCc2nnc(-c3ccc([N+](=O)[O-])cc3)o2)oc2ccccc12	/	/	/	43.3*	/	/	40.4
